# Bioassay records deposited in PubChem BioAssay by National Center for Advancing Translational Sciences (NCATS).
# GLA inh pH 4.5: blocks human alpha-galactosidase A at pH 4.5 | P06280 | purified enzyme, 4-MU-alpha-Gal fluorescence, pH 4.5 | activity change, negative = inhibition, % at 105 µM | 230,000 tested, under 10 active | AID 1467;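 further: 0% = full activity with enzyme and -100% = basal without enzyme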
# Target sequence (P06280 whole entry, looked up): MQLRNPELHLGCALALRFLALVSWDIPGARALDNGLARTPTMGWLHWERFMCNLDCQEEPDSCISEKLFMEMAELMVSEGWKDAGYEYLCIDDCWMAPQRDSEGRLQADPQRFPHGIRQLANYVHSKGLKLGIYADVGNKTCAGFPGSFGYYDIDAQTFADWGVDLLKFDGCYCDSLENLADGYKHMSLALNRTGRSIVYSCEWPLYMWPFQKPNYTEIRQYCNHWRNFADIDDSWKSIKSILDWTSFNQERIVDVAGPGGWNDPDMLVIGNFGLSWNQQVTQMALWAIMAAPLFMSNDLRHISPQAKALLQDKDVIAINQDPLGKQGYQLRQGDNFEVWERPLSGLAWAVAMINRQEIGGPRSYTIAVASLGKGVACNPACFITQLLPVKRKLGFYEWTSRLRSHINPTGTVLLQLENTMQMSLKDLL
# aGal spleen mod: inhibitors or activators of human alpha-galactosidase in spleen homogenate; P06280; human spleen homogenate, 4MU-alpha-Gal fluorescence, 40 min; Potency, µM (series often up to 80 µM), without a hit: at the top dose activity change, negative = inhibition, usual class: inhibitors; 240,000 compounds, 0.008% hits;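 further: potency means the concentration at half of the fitted maximal effect; 0% = enzyme with vehicle and -100% = no enzyme basal signal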
#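 Fluorogenic readout (Ex 365/Em 440 nm) of 4-methylumbelliferone released from 1 mM 4-MU-alpha-galactoside by spleen homogenate, 40 min at 37C, pH 5.0. Data normalized to no-enzyme and enzyme controls; Hill-equation AC50 from compound titrations.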
# PKM2 act: PKM2 (human) enzyme activation. P14618. purified PKM2, Kinase-Glo ATP luminescence, activation; response scale: 0% is enzyme alone, no compound. Potency, µM (doses to about 57.5 µM), for the others: at the highest dose activation, hits mostly activators. 260,000 compounds, 0.34% hits; further: potency means the concentration at half of the fitted maximal effect; on the % scale 0 is the no-effect control and ±100 the full control effect; nearly all actives have a fitted effect of over 55% in size
#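 ATP formation by purified human PK-M2, quantified via coupled luciferase luminescence after 1 h at room temperature with 0.1 mM ADP and 0.5 mM PEP final.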
# HTT aggregate: inhibitors of mutant huntingtin aggregate formation in PC12 cells | PC12 HttQ103-GFP aggregates, Acumen cytometry, 40 h | 220,000 compounds, 1.1% hits | Potency, µM (highest dose often 46.1 µM), without a hit: at the highest dose activity change, negative = inhibition, most hits filed as inhibitors; further: potency means the concentration at half of the fitted maximal effect; on the % scale 0 is the no-effect control and ±100 the full control effect; nearly all actives have a fitted effect of over 60% in size
#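 Multiplexed with ATP-based cell death, this channel scores GFP aggregates in PC12 cells expressing inducible HTTex1-Q103-GFP. Induction used 100 nM tebufenozide; compounds were tested in concentration series.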
# HTT ATP protect: protects HTT-Q103 PC12 cells, measured by ATP | Potency, µM (series often up to 56.4 µM), for the others: cytoprotection (ATP increase), most hits filed as activators | PC12 HTT-Q103 induced, cytoprotection, ATP luminescence, 40 h | 230,000 compounds, 0.14% hits; further: potency means the concentration at half of the fitted maximal effect; % of control where 0% means no effect; nearly all actives have a fitted effect of over 45% in size
#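 PC12 cells with ecdysone-inducible HTT exon 1 Q103-GFP, induced with 100 nM tebufenozide and co-treated with library compounds in a dose series (1536-well, 1500 cells/well). Cytoprotection read as ATP content by ATPlite luminescence.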
# * marks the source's active call; other numbers are inactive results; ? = inconclusive; nt = no result shown; ! = not confirmed by another sample; [ ] = dose if it differs, or a comment. Most compounds without a hit are left out; they make up all but 1.2% or so of the library. The call rests on the fitted dose curve; in most records, active means well fitted curve in the direction sought with a large enough effect; inconclusive means small, poorly fitted or top-dose-only effect, or another doubt; inactive means no such curve, though single readings can be large; an effect the other way counts as inactive or inconclusive.
SMILES,GLA inh pH 4.5,aGal spleen mod,PKM2 act,HTT aggregate,HTT ATP protect
CCc1nnc(NC(=O)c2ccc(S(=O)(=O)N3CCCc4ccccc43)cc2)o1,-2,-1%,1%,8.9µM*,-69%[10 µM]
CCOC(=O)c1cc2c(ccn2C)n1CC(=O)N1CCN(c2ccc(F)cc2)CC1,-1,0%,4%,-1%,5%
O=c1[nH]c2ccccc2n1CCCSCCCn1c(=O)[nH]c2ccccc21,-8,27%,1%,11µM*,-27%[0.074 µM]
c1ccc(CCNc2c3c(nc4ncnn24)CCC3)cc1,-11,1%,25µM*,-15%,-37%
CC(=O)/C(=N\Nc1ccccc1)Sc1cccc2cccnc12,1,-2%,-3%,2%,2%[10 µM]
CN1CCN(C2=Cc3ccccc3Sc3cc(F)c(F)cc32)CC1,-16,-2%,-21%,20µM*,-15%[10 µM]
CC(C)(O)C(=O)O,nt,2%,nt,nt,-13%
Cc1oc(=O)c(NC(=O)c2ccccc2)cc1C(=O)c1ccccc1,7,4%,28%,?,?
COc1cccc(NC(=O)CSc2nc3n[nH]c(C)c3c(=N)n2-c2cccc(OC)c2)c1,9,1%,25µM*,8%,0%
O=C(COc1ncnc2ccc(Br)cc12)Nc1ccc(N2CCOCC2)cc1,-6,5%,-5%,-16%,-26%
CCC(=O)Oc1c(C(=O)CC)cc2c(C)cc(=O)oc2c1C,-5,0%,7%,13µM*,nt
Cc1cccc(C)c1NC(=O)c1ccc(-c2ccc(Cl)cc2Cl)o1,2,-5%,-5%,11µM*,-19%
O=C1CC(N2CCN(c3ccc(Cl)c(Cl)c3)CC2)C(=O)N1 (configuration not stated),4,4%,12%,25µM*,3%
Cc1cc(=O)[nH]c(SCc2cn3ccccc3n2)n1,-2,3%,14µM*,37%,nt
CCCCS(=O)(=O)N1CCc2nc(-c3ccccc3)c3c(c2C1)CO[C@@H](C)C3,4,-9%[17.5 µM],-2%[11.5 µM],nt,-7%[10 µM]
CCOC(=O)c1c(C)n(-c2ccc(C)cc2)c2c(C(C(C)=O)C(=O)O)c(Br)c(O)c(O)c12 (configuration not stated),-1,-20%,-2%,13µM*,?
Cc1ccc(/C=C2/NC(=O)N(Cc3ccccc3F)C2=O)o1,4,2%,3.5µM*,?,20%[10 µM]
CC(C)N(CC(=O)Nc1ccc(Cl)cc1C(F)(F)F)C(=O)CCl,1,1%,-1%,14µM*,-7%
Cc1cc(N2CCN(S(=O)(=O)c3ccc(Br)cc3)CC2)n2ncnc2n1,3,4%,3%,0%[9.22 µM],18%[10 µM]
O=C1CCCC=C1[C@@H](O)CCOCc1ccccc1,nt,5%[17.5 µM],nt,nt,-5%[10 µM]
CCn1c(Cl)c(C=O)s/c1=N\S(=O)(=O)c1ccccc1,3,-5%,16µM*,1.4µM*,-97%[10 µM]
N=c1c2c(n(Cc3ccc(Cl)cc3)c3c1CCC3)CCC2,1,1%,-4%,?,-74%
CC(C)(C)c1ccc(C(=O)c2c[nH]c(C(=O)O)c2)cc1,-3,4%,32µM*,6%,nt
C[C@H]1[C@H](C)CC[C@]2(C=O)CC[C@]3(C)C(=CC[C@@H]4[C@@]5(C)C[C@@H](O)[C@H](O)[C@@](C)(CO)[C@@H]5CC[C@]43C)[C@H]12,nt,-4%,nt,nt,nt
CCc1ccc(CNC(=O)c2cc3c(C)nc4ccccc4c3o2)cc1,-6,-4%,9%,10µM*,26%[10 µM]
SMILES,GLA inh pH 4.5,aGal spleen mod,PKM2 act,HTT aggregate,HTT ATP protect
Cc1ccc(NC(=O)c2cc(-n3cnnc3)ccc2Cl)cc1,-4,0%,0%,-23%,24%[10 µM]
O=C(Nc1ccccc1)c1ccccc1NC(=O)C1CCCCC1,-8,2%,1%,9%,-22%
CCCCCc1ccc(OCCOCCn2c[n+](C)c3ccccc32)c(CCCCC)c1,-5,4%,-1%,11µM*,-85%
CC(C)[C@H](NC(=O)OC(C)(C)C)c1nnc(S(=O)(=O)Cc2c(F)cccc2Cl)o1,-7,-1%,25%,10µM*,-115%
O=C(NC1CCCCC1)C(c1cccs1)N(C(=O)c1ccccn1)c1ccccc1 (configuration not stated),-10,4%,-10%,-7%,20%[10 µM]
Cc1nc(C)c(-c2csc(Nc3ccc(S(N)(=O)=O)cc3)n2)s1,nt,nt,-2%,nt,nt
CCC1=C(OC(=O)N(CC)CC)N2C(=O)OC(=NCCOC)[C@]2(C)[C@H]2C1=CC[C@H]1C(=O)N(C)C(=O)[C@H]12,5,5%,-4%,nt,-15%
CCOC(=O)c1c(NC(=O)c2cc(C3CC3)on2)sc2c1CCCC2,nt,nt,nt,nt,-16%
Cn1c(SCC(=O)c2ccccc2F)nnc1C1CC1,-7,0%,32µM*,4%,-13%[10 µM]
CCCCC/C=C\C[C@H](O)/C=C\c1cccc(C[C@H](O)CCCCO)n1,nt,nt,nt,nt,9%[1.9 µM]
COC(=O)c1ccc(C(/C=C/[C@@H](C)C(=O)NCCN2CCCC2)NC(=O)OCc2ccccc2)cc1 (some centres not stated),-18,5%,-1%,nt,-3%
Cc1ccc(SCCNC(=O)c2ccc(C)c(S(=O)(=O)Nc3ccccc3C)c2)cc1,-10,11%,5%,18µM*,-65%
CCCCc1nc2c(c3c1C[C@H](C)OC3)CN(C(=O)Nc1ccc(OC)cc1)CC2,0,-2%[17.5 µM],-3%[11.5 µM],nt,-24%[10 µM]
O=C(Cc1ccccc1)Nc1scc(-c2ccccc2)c1C(=O)N1CCOCC1,3,-7%,-1%,15%,13%
Nc1nc(-c2ccccc2)cn1N,-2,14%,28µM*,2%,-5%
O=C1C2=CC[C@H]3C(=O)N(Cc4ccc5c(c4)OCO5)C(=O)[C@@H]3[C@@H]2[C@H](O)[C@@H]2O[C@H]12,nt,-4%[17.5 µM],nt,nt,?
Cc1c2oc3c(C)ccc(C(=O)N[C@@H]4C(=O)N[C@H](C(C)C)C(=O)N5CCC[C@H]5C(=O)N(C)CC(=O)N(C)[C@@H](C(C)C)C(=O)O[C@@H]4C)c3nc-2c(C(=O)N[C@@H]2C(=O)N[C@H](C(C)C)C(=O)N3CCC[C@H]3C(=O)N(C)CC(=O)N(C)[C@@H](C(C)C)C(=O)O[C@@H]2C)c(N)c1=O,-10,1%,nt,0.032µM*,-46%
CN(C)c1ccnc2sc(C(=O)c3ccc(Br)cc3)c(N)c12,-3,-4%,-5%,6%,-40%
COc1ccc(F)cc1C(=O)C1CCCN(Cc2cccn2-c2cccnc2)C1 (configuration not stated),-2,4%,35µM*,-1%[9.22 µM],5%[10 µM]
Oc1ccc(O)cc1,-7,1%,nt,-13%,32µM*!
CN(C)C=Nc1ncc2c3ccccc3n(CCN(C)C)c2c1C#N,1,10%,0%,2.8µM*,-28%[0.074 µM]
O=C(Nc1ccc([N+](=O)[O-])cc1)Nc1ccc(Cl)cc1F,-10,-5%,-15%,?,nt
